# Assay outcomes from PubChem BioAssay.
# Compounds with a hit are over-represented: about 2.4% of the library has one in this group of screens.
# ELG1 DNA repair: ELG1-dependent DNA repair inhibition; HEK293T ELG1-luciferase reporter, luminescence, 16 h; DNA damage induced by 5-fluorouridine; Potency, µM (doses to about 46.1 µM), for the others: top-dose activity change, negative = inhibition, actives largely listed as inhibitors; 330,000 compounds, 2.3% hits; further: on the % scale 0 is the no-effect control and ±100 the full control effect; nearly all actives have a fitted effect of over 55% in size
#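 Step one: seed 2,000 cells per well. Step two: pin-transfer compound or DMSO alongside 5-fluorouridine. Step three: incubate 16 hr, 37 °C, 5% CO2. Step four: add ONE-Glo, wait 30 min, read luminescence.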
# Rango complex inh: prevents formation of the Rango-importin beta complex; Q14974; AID 540263; 340,000 compounds, 0.031% hits; Potency, µM (highest dose often 92.2 µM), without a hit: at the top dose inhibition of complex formation; Rango CFP/YFP FRET sensor + importin beta, 45 min; calls by dose curve;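 further: 0% = DMSO wells and 100% = buffer wells lacking importin beta; nearly all actives have a fitted effect of over 15% in size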
#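 FRET biosensor (snurportin 1 IBB flanked by EYFP and cerulean), 50 nM, with compound 5 min, then 0.125 microM importin beta in PBS, 1 mM DTT, 0.02% Tween-20, 0.1% BSA. CFP/YFP ratio read after 45 min at room temperature; pre-read flags interference.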
# PKM2 activator: PKM2 (human) enzyme activation. Potency, µM (series often up to 57.5 µM), for inactives: at the highest dose activation, most hits filed as activators. purified PKM2, Kinase-Glo ATP luminescence, activation; response scale: 0% is enzyme alone, no compound. 260,000 compounds, 0.34% hits. AID 1631. P14618; further: on the % scale 0 is the no-effect control and ±100 the full control effect; nearly all actives have a fitted effect of over 55% in size
#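 Kinase-Glo luminescence reports ATP generated from ADP (0.1 mM) and PEP (0.5 mM) by purified hPK-M2 after 1 h at room temperature, pH 7.2 imidazole buffer; intermediate enzyme activity allows detecting inhibitors and activators.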
# Tb PFK block: T. brucei PFK enzyme inhibition; Potency, µM (highest dose often 57.5 µM), for inactives: at the top dose activity, negative = inhibition, actives largely listed as inhibitors; AID 485367; O15648; 330,000 compounds, 0.17% hits; T. brucei PFK, ADP-Glo luminescence;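 further: 0% = uninhibited 1x PFK enzyme wells and -100% = no-enzyme wells; nearly all actives have a fitted effect of over 60% in size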
# Target sequence (O15648 whole entry, looked up): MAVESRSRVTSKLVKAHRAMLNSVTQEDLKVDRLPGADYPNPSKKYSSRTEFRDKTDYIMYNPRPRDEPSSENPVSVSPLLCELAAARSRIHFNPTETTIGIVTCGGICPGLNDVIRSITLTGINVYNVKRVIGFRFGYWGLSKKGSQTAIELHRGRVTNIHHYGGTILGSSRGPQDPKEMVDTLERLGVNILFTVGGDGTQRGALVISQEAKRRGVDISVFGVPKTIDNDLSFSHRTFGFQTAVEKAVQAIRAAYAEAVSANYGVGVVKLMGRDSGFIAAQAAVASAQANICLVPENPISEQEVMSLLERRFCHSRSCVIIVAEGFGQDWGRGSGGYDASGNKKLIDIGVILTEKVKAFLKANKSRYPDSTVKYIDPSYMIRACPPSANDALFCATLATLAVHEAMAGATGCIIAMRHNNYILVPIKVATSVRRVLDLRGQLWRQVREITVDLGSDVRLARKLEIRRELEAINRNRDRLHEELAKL
#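 Activity is normalized to no-enzyme wells (full inhibition) and 1.25 nM enzyme wells (no inhibition). Reaction: 0.5 mM F6P, 0.1 mM ATP, 45 min RT, ADP-Glo luminescence; concentration-response curves fitted and classed by quality.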
# Rango dissoc inh: prevents RanGTP from dissociating the Rango-importin beta complex; O95149+P62826; Biochemical FRET Rango-importin beta, RanGTP-induced dissociation; Potency, µM (highest dose often 46.1 µM), for inactives: at the highest dose activity change, negative = inhibition; 340,000 compounds, 0.071% hits; calls by dose curve; further: % of control where 0% means no effect; nearly all actives have a fitted effect of over 45% in size
#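 Rango/importin beta premix (0.1/0.25 uM final), PBS + 1 mM DTT + 0.02% Tween-20 + 0.1% BSA; cpd 5 min RT; FRET pre-read; + RanGTP-RCC1 (0.6 uM Ran, 2 mM GTP, 0.2 uM RCC1); 45 min RT; FRET post-read, ex 430, em 486/530 nm.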
# Tb PGK inh: blocks T. brucei phosphoglycerate kinase | P07378 | PGK/GAPDH coupled, Kinase-Glo luminescence, 60 min | Potency, µM (titrated, usually from 57.5 µM), without a hit: at the highest dose activity change, negative = inhibition, usual class: inhibitors | 380,000 compounds, 0.043% hits | AID 602233; further: on the % scale 0 is the no-effect control and ±100 the full control effect; nearly all actives have a fitted effect of over 60% in size
#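 Recombinant glycosomal PGK reaction used 1,3-bisphosphoglycerate generated in-well by GAPDH (100nM final) in 100mM TEA pH 7.6, 5mM MgCl2, 0.01% Tween-20. After 60 minutes at room temperature, ATP was read by Kinase-Glo Plus luminescence end-point.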
# Starred values were filed as active, the others as inactive; i = inactive; ? = inconclusive; / = no result shown; [ ] = dose if it differs, or a comment. Unless noted, the call rests on the fitted dose curve; in most records, active means well fitted curve in the direction sought with a large enough effect; inconclusive means small, poorly fitted or top-dose-only effect, or another doubt; inactive means no such curve, though single readings can be large; an effect the other way counts as inactive or inconclusive. Potency means the concentration at half of the fitted maximal effect.
SMILES,ELG1 DNA repair,Rango complex inh,PKM2 activator,Tb PFK block,Rango dissoc inh,Tb PGK inh
Cc1ccc(C)c(N2CCN(C(=O)c3cc4c(C)nc5ccccc5c4o3)CC2)c1,?,4%,5%[0.46 µM],0%,0%,i
CCOC(=O)C1=C(CN(C)Cc2ccccc2)NC(=O)NC1c1ccc(OC(C)C)cc1 (stereo not given),/,/,/,/,/,-9%
Cc1nc(N2CCN(c3ccccn3)CC2)c2c(C)c(C(=O)Nc3c(F)cc(F)cc3Br)sc2n1,23µM*,-3%,3%,3%,-12%,1%
CCN(C(=O)CSc1nnc(Cn2nnc3ccccc32)o1)c1nc(-c2ccccc2)cs1,18µM*,0%,-2%,-2%,3%,i
CN1CCN(C(=S)c2ccc(OCC(=O)Nc3cccc(C(F)(F)F)c3)cc2)CC1,18µM*,3%,0%,-2%,2%,0%
Cc1ccc(S(=O)(=O)/N=C2\C=C(NS(=O)(=O)c3ccccc3)C(=O)c3ccccc32)c(C)c1,/,-3%,/,/,0%,-6%
COc1cccc(C(=O)Nc2ccccc2N2CCN(C(=O)c3ccccc3)CC2)c1,23µM*,6%,/,-1%,37%,-2%
COc1ccccc1C(CC(=O)Nc1ccc(C)c(C)c1)c1ccc(OC(C)C)cc1 (stereo not given),-19%,0%,21%,4%,-2%,i
COCCN(C(=O)/C=C/c1cccc([N+](=O)[O-])c1)c1c(N)n(Cc2ccccc2)c(=O)[nH]c1=O,-2%,4%,3.2µM*,4%,12%,3%
Cc1ccc(OCc2cc(C(=O)N(C)C3CCCc4ccccc43)no2)cc1C (stereo not given),/,/,/,/,/,-11%
CCOc1ccc(NC(=S)N(CCc2c(C)[nH]c3ccc(C)cc23)Cc2ccco2)cc1,16µM*,4%,-19%,3%,-20%,-7%
CCOc1ccc(NC(=O)c2cn(-c3ccc(OCC)cc3)c(=O)c3cc(OC)c(OC)cc23)cc1,?,?,5%,-4%,-20%,17%
O=C(N/N=C/c1cc([N+](=O)[O-])ccc1O)c1ccc(COc2ccc3c(c2)CCC3)o1,6.5µM*,?,-1%,-1%,-17%,0%
Cc1ccccc1-c1cc(C(=O)NCc2ccc(OC(F)(F)F)cc2)n(CC2CC(c3cccnc3)=NO2)n1 (stereo not given),18µM*,-1%,/,2%,-7%,3%
COc1cnc(-c2ccccn2)nc1NC(C)C,-6%,0%,2%,-1%,12%,i
COc1ccc(C)cc1NC(=O)C(=O)c1cn(CC(=O)N2CCCC2)c2ccccc12,?,-1%,-1%,2%,16%,-8%
CCc1cc[n+](C2=C([O-])c3ccccc3C(=O)/C2=N\S(=O)(=O)c2cccs2)cc1,16µM*,1%,29%,0%,-2%,-6%
COc1cc(NC(=O)C(C)Oc2ccccc2)c(OC)cc1NC(=O)c1ccccc1 (stereo not given),15µM*,2%,2%,-3%,-11%,-4%
COc1ccc(-n2c(C)cc(C(=O)COC(=O)Cc3n[nH]c(=O)c4ccccc34)c2C)cc1,?,4%,-4%,1%,3%,-2%
COc1ccccc1Sc1nc(-c2ccccn2)ncc1OC,23µM*,0%,4%,9%,5%,i
CN(C)C(=O)CSc1nc2ccccc2n1Cc1ccccc1,12%,-1%,-18%,-7%,2%,0%
COc1cc(/C=C/C(=O)C2C(=O)C=C(C)OC2=O)cc(OC)c1O (stereo not given),2.6µM*,?,4%,1%,?,-5%
CCN(CC(=O)Nc1c(F)cccc1F)C(=O)CCNC(=O)c1ccco1,13%,3%,/,-1%,0%,-3%
CC1CCCCC1NC(=O)/C(C#N)=C/c1ccccc1F (stereo not given),26µM*,1%,-12%,0%,0%,-4%
COc1ccc(-c2nc3ccc(C(=O)NCC(OC)OC)cc3nc2-c2ccc(OC)cc2)cc1,16µM*,?,0%,-2%,?,i
SMILES,ELG1 DNA repair,Rango complex inh,PKM2 activator,Tb PFK block,Rango dissoc inh,Tb PGK inh
O=C(CSc1nnc(-c2c[nH]c3ccccc23)n1C1CC1)NC1CCS(=O)(=O)C1 (stereo not given),/,/,/,/,/,-8%
C/C=C/c1ccc(OCC(=O)Nc2ccncc2)c(OC)c1,5%,-1%,/,-1%,-2%,-8%
O=C1C=C(Nc2ccccc2)c2ccccc2C1=O,9.2µM*,-1%,-7%,-4%,1%,-4%
Cc1cccc(C)c1NC(=O)CCCSc1nnc(-c2ccc(Cl)cc2)n1-c1ccccc1,21µM*,0%,2%,0%,-2%,i
Cc1ccc(OCc2nnc(SCC(=O)Nc3cccc4ccccc34)n2-c2ccccc2)cc1,?,1%,-7%,9%,10%,i
O=C1C=CN2CCOCC2C1 (stereo not given),?,0%,/,2%,?,-3%
CC(=O)N1N=C(c2ccco2)CC1c1ccco1 (stereo not given),7%,1%,6%,0%,9%,-3%
CCOC(=O)c1sc(NC(=O)CSc2nccc(C)n2)c(C#N)c1C,6%,?,2%,2%,-1%,-4%
COc1cc(C(=O)Nc2ccccc2N2CCCCC2)cc(OC)c1OC,21µM*,-2%,/,-2%,7%,-8%
COc1cc(/C=N/n2cnn(Cc3ccccc3Cl)c2=S)cc(OC)c1OC,23µM*,1%,3%,-12%,1%,-7%
COC(=O)[C@]1(C)N[C@H](CN(C)C(=O)c2ccc(C)cc2)[C@@H]2C(=O)N(C)C(=O)[C@@H]21,3%,1%,/,-24%,0%,6%
CCOC(=O)C1=C(C)NC(C)=C(C(=O)OCC)C1/C=C/c1ccccc1,?,-10%,6%,-7%,-11%,i
Cc1cccc(CN2CCc3c(OCC(=O)N4CCCc5ccccc54)cccc3C2=O)c1,?,-2%,15%,-4%,-1%,3%
CC(C)c1ccc(S(=O)(=O)/N=C2/C=C(Sc3ncn[nH]3)C(=O)c3ccccc32)cc1,6.5µM*,3%,-28%,?,0%,-11%
COCCNC(=O)/C(C#N)=C/c1c(N2CCN(C)CC2)nc2ccccn2c1=O,10%,?,/,-11%,?,-9%
